Assay outcomes deposited in PubChem by SRMLSC.
Shown are actives, neighbours in structure and some others; about 6.5% of the full set was active somewhere.
Fluor 339 460 – intrinsic fluorescence of library compounds, ex339/em460 – biochemical, MLSMR library, data from DPM-DC assay, artefact control, profiling panel; compound autofluorescence, ex339/em460 nm, NADH buffer; stronger effect = higher value; 1 = no-compound wells, NADH background; fluorescence fold increase at 10 µM; 5.5% of 65,000 active; AID 709;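 active = at 10 µM, mean starting fluorescence two-fold or more over control wells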;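 note: signal is the first read of a kinetic run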
NADH coupling – blocks coupling enzymes of NAD/NADH assays | AID 774 | 0.02% of 65,000 active | coupled PK/LDH NADH assays, four targets | IC50, µM (series often up to 10 µM);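 active = single-dose screening hits from any of four coupled enzyme assays that gave an IC50 when retested across doses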;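 note: the DPM-DC format reads NADH fluorescence rather than 340 nm absorbance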
Spn MK inh – blocks S. pneumoniae mevalonate kinase; inhibition, % at 10 µM; purified MK, PK/LDH-coupled NADH absorbance 340 nm; 0.48% of 65,000 active;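 active = ranked among the strongest by inhibition in the single 10 µM screen, a fixed top-ranked set picked for dose follow-up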
Abs 340nm – compound absorbs light at 340 nm. compound absorbance at 340 nm, fold over control. fold change at 10 µM. 65,000 tested, under 10 active. AID 708;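 active = at 10 µM dose, initial 340 nm absorbance at least 2 fold that of control wells; inactive = change under 2 fold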;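 note: initial absorbance extrapolated from kinetic A340 decline of NADH oxidation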
Spn PMK inh – blocks S. pneumoniae phosphomevalonate kinase; purified PMK, PK/LDH-coupled NADH absorbance 340 nm; inhibition, % at 10 µM; 0.49% of 65,000 active;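 active = top-ranked compounds by inhibition in the single 10 µM screen, taking a fixed number of the strongest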
Spn DPM-DC inh – inhibitors of Streptococcus pneumoniae diphosphomevalonate decarboxylase; AID 556; calls only at 10 µM; purified DPM-DC, PK/LDH coupled NADH fluorescence; 0.49% of 65,000 active;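 active = the 320 compounds with the highest percent inhibition in the single-dose primary screen, excluding strongly autofluorescent ones, cut at about 32% in these data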;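 note: kinetic rate of NADH fluorescence loss reporting ADP formed by the decarboxylase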
Hits are given with their value; i = inactive; nt = no result shown; + = active, no number.

SMILES	Fluor 339 460	NADH coupling	Spn MK inh	Abs 340nm	Spn PMK inh	Spn DPM-DC inh
COc1cccc2c(=O)c(C(=O)NCc3cccs3)c[nH]c12	3.73	i	i	i	i	nt
COc1cccc(C2=CC(c3ccccc3)n3ncnc3N2)c1 (stereo not drawn)	i	i	i	i	i	i
CCOC(=O)c1ccccc1NC(=O)C1COc2ccccc2O1 (stereo not drawn)	i	i	i	i	i	i
Nc1c(C(=O)CCC(=O)O)oc2ccc(Cl)cc12	i	i	i	i	i	i
O=C(O)CCC(=O)Nc1ccc(-c2nnc(-c3ccco3)o2)cc1	2.1	i	i	i	i	nt
COCCn1cc(C(=O)NCCCN2CCC(C)CC2)c2c3ccccc3n(C)c2c1=O	2.5	i	i	i	i	+
CCCCn1nnnc1NCc1cccc(OC)c1OC	i	i	i	i	i	i
CNc1oc(-c2cccc3ccccc23)nc1C#N	3.7	i	i	i	i	nt
N=c1c(C(=O)NCc2ccco2)cc2c(=O)n3ccccc3nc2n1Cc1ccc(Cl)cc1	2.5	i	i	i	i	i
CCN(CC)CCOC(=O)c1c(C)oc2ccc(OC)cc12	i	i	i	i	i	i
O=C1CC(C(=O)Nc2ccc(O)c(C(=O)O)c2)C(c2ccccc2)O1 (stereo not drawn)	3.1	i	i	i	i	nt
COc1ccccc1CN(Cc1cc2cc(C)ccc2[nH]c1=O)Cc1nnnn1CC1CCCO1 (stereo not drawn)	i	i	i	i	i	i
CCn1c(SCC(=O)c2ccccc2)nc2c(c1=O)SC(C)C2 (stereo not drawn)	i	i	40	i	i	i
CCC1Oc2ccc(C)cc2N(CC(=O)NCCN2CCCCCC2)C1=O (stereo not drawn)	i	i	i	i	25.0	i
CC1CCCN(c2ncnc3c2cnn3-c2ccccc2)C1 (stereo not drawn)	i	i	i	i	i	i
CC(C)CCOCC(=O)Nc1cccc(C(=O)O)c1	i	i	i	i	i	i
Cc1cc(NC(=O)CC(CN(C)S(=O)(=O)c2ccccc2)c2ccccc2)no1 (stereo not drawn)	i	i	i	i	i	i
O=c1c(-c2ccccc2)[n+]([O-])c2ccccc2n1O	i	i	i	i	i	i
CCNC(=O)CN(Cc1ccccc1)S(=O)(=O)c1ccccc1	i	i	i	i	i	i
CC(C)(C)C(=O)Cn1c(=O)n(CC2CCCO2)c(=O)c2ccccc21 (stereo not drawn)	i	i	i	i	i	i
O=C(Nc1nc2ccccc2[nH]1)c1ccc(F)cc1	i	i	i	i	i	i
CCCOC(=O)C1=C(C)NC2=C(C(=O)CCC2)C1c1cccc(OC)c1OC (stereo not drawn)	2.25	i	i	i	i	nt
O=S(=O)(NC1CCCC1)c1cccc(S(=O)(=O)N2CCC(n3nnc4ccccc43)CC2)c1	i	i	i	i	i	i
CC(=O)c1cc2c(cc1NC(=O)c1ccc(-n3nc(C)cc3C)cc1)OCO2	2.1	i	i	i	i	nt
Cc1ccc2nc(-c3ccc(NC(=O)CN4CCN(C(=O)c5ccco5)CC4)cc3)sc2c1	2.2	i	i	i	i	nt
SMILES	Fluor 339 460	NADH coupling	Spn MK inh	Abs 340nm	Spn PMK inh	Spn DPM-DC inh
C[C@@H](NC(=O)c1coc(=O)c(Br)c1)c1ccccc1	i	i	i	i	i	i
Cc1cc(C)n2cc(CSc3nnnn3C)nc2n1	2.6	i	i	i	i	nt
CCOC(=O)N1CCN(S(=O)(=O)c2ccc(C(=O)Nc3nc4c(s3)CC(C)CC4)cc2)CC1 (stereo not drawn)	4.6	i	i	i	i	nt
CC(C)n1c2ccccc2c2nc3ccccc3nc21	2.69	i	i	i	i	i
N#Cc1nc(-c2ccc(F)cc2)oc1NCc1cccc2c1OCO2	i	i	i	i	i	i
CCC(C)(C(=O)NC1CCCCC1)N(C(=O)C1CCC(=O)N1)c1ccc(C)cc1 (stereo not drawn)	i	i	i	i	i	i
O=C(c1cc2ccccc2oc1=O)N(Cc1ccc2c(c1)OCO2)Cc1ccco1	i	i	i	i	i	i
CC1CN(S(=O)(=O)c2cccc(C(=O)OCc3cc(=O)oc4cc(O)ccc34)c2)CC(C)O1 (stereo not drawn)	3.43	i	i	i	i	nt
COC(=O)Cn1cnc2c(nnn2-c2cccc(Cl)c2)c1=O	i	i	i	i	i	i
CCC(=O)Nc1cc2nn(-c3ccc(OC)cc3)nc2cc1C	3.8	i	i	i	i	nt
CCOc1ccc(-n2c(=S)sc3c(=O)[nH]c(SCC(=O)NCc4ccco4)nc32)cc1	i	i	i	i	i	i
Cc1cc(C)c(C#N)c(N2CCCC(C(N)=O)C2)n1 (stereo not drawn)	4.1	i	i	i	i	nt
